# Results published in PubChem BioAssay (EPA / NIEHS).
# The source made the active and inactive calls. The calls were made as follows: active = hit-call score of the fitted dose curve at least 0.9, where 1 is the maximum; inactive = score below 0.9.
# Tests used:
# [1] = ATG_ISRE_CIS: Attagene CIS-FACTORIAL HepG2 Assay for human Interferon Regulatory Factor 1 (IRF1) binding to an Interferon-Stimulated Response Element (ISRE) (AID 2282948); conditions: HepG2 ISRE cis-reporter (Attagene), mRNA transcription readout; actives raise or lower the signal
# Procedure, shortened: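 Transiently transfected HepG2 cells carrying cis-element reporter units, dosed 24 hours. Reporter mRNA quantified by RT-PCR, fluorescent primer extension, HpaI digestion and capillary electrophoresis. Bidirectional fitting relative to DMSO.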
# [2] = ATG_M_32_CIS: Attagene CIS-FACTORIAL HepG2 Assay for M32 Transcription Factor (Internal Marker) (AID 2282949); conditions: HepG2 Attagene cis-factorial M32 reporter, mRNA; actives raise or lower the signal;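 also: background control marker of the multiplexed CIS panel rather than a real target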
# Procedure, shortened: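 HepG2 cells transiently transfected with multiplexed cis-regulated reporter units, dosed 24 h. Reporter mRNA quantified by RT-PCR, 6-FAM labelling, HpaI digestion and capillary electrophoresis; bidirectional fit vs DMSO.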
# [3] = ATG_M_06_CIS: Attagene CIS-FACTORIAL HepG2 Assay for M06 Transcription Factor (Internal Marker) (AID 2282950); conditions: HepG2 Attagene CIS-FACTORIAL M06 internal marker reporter; actives raise or lower the signal
# Procedure, shortened: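 Measured 24 h post-dosing in transiently transfected HepG2 cells, this internal-marker endpoint reports reporter mRNA via RT-PCR with fluorescent primer extension and capillary electrophoresis. DMSO served as negative control and baseline for bidirectional fitting.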
# [4] = target: Hypoxia-inducible factor 1-alpha (Homo sapiens) (UniProt Q16665); experiment: ATG_HIF1a_CIS: Attagene CIS-FACTORIAL HepG2 Assay for human Hypoxia Inducible Factor 1 (HIF1A) (AID 2282951); conditions: HepG2 Attagene cis-factorial HIF1a reporter transcription; actives raise or lower the signal
# Procedure, shortened: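 Activity is fitted in both directions relative to DMSO. Reporter transcripts are read by RT-PCR, fluorescent primer extension and capillary electrophoresis after 24 h chemical treatment. The cells are HepG2 carrying transiently transfected cis-element-driven reporter units responding to endogenous factors.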
# [5] = target: Heat shock factor protein 1 (Homo sapiens) (UniProt Q00613); experiment: ATG_HSE_CIS: Attagene CIS-FACTORIAL HepG2 Assay for human Heat Shock Transcription Factor 1 (HSE) (AID 2282953); conditions: HepG2 HSE cis-reporter, Attagene RNA transcription; actives raise or lower the signal
# Procedure, shortened: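 Reporter mRNA induction in HepG2 is measured 24 h after dosing, using transiently transfected multiplexed cis-regulated reporter units. Signal comes from capillary electrophoresis of labelled RT-PCR products, with DMSO as negative control.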
# [6] = ATG_MRE_CIS: Attagene CIS-FACTORIAL HepG2 Assay for human Metal Responsive Element (MRE) (AID 2282954); conditions: HepG2 MRE cis-reporter transcription, Attagene multiplex; actives raise or lower the signal
# Procedure, shortened: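 Transient MRTU transfection of HepG2 (FuGene 6); 24 h dosing; total RNA → oligo(dT) RT, PCR, 6-FAM primer extension, HpaI cut, CE. Bidirectional fit vs DMSO.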
# [7] = ATG_PBREM_CIS: Attagene CIS-FACTORIAL HepG2 Assay for human Phenobarbital-responsive Enhancer Module (PBREM) (AID 2282955); conditions: HepG2 PBREM cis-reporter, Attagene multiplexed transcription; actives raise or lower the signal
# Procedure, shortened: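 Endogenous transcription factor activity was read from reporter transcripts in transiently transfected human HepG2 liver cells after 24 h dosing. RT-PCR products were fluorescently labelled, HpaI-cut and sized by capillary electrophoresis; activity fitted bidirectionally against DMSO baseline.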
# [8] = target: Paired box protein Pax-6 (Homo sapiens) (UniProt P26367); experiment: ATG_Pax6_CIS: Attagene CIS-FACTORIAL HepG2 Assay for human Paired Box 6 (PAX6) (AID 2282956); conditions: HepG2 CIS-FACTORIAL PAX6 reporter transcription, RNA readout; actives raise or lower the signal
# Procedure, shortened: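 HepG2 cells transiently transfected with cis-promoter-driven multiplexed reporter units sensing endogenous transcription factor activity; 24 h chemical exposure. Reporter mRNA quantified by RT-PCR, 6-FAM labelling, HpaI digestion and capillary electrophoresis; bidirectional fit versus DMSO baseline.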
# [9] = ATG_PXRE_CIS: Attagene CIS-FACTORIAL HepG2 Assay for human Pregnane X Receptor Element (PXRE) (AID 2282957); conditions: HepG2 Attagene CIS-FACTORIAL PXRE reporter, mRNA; actives raise or lower the signal
# Procedure, shortened: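 Cis-element reporter mRNA in human hepatoma HepG2 cells is measured 24 h post-dosing by RT-PCR, primer-extension labeling and capillary electrophoresis; gain or loss of signal is fitted relative to DMSO.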
# [10] = ATG_PPRE_CIS: Attagene CIS-FACTORIAL HepG2 Assay for human Peroxisome Proliferator-activated Response Element (PPRE) (AID 2282958); conditions: HepG2 PPRE cis-element reporter, Attagene transcription factor profiling; actives raise or lower the signal
# Procedure, shortened: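 Endogenous PPRE-driven transcription is measured in HepG2 cells carrying transfected multi-reporter constructs. Reporter transcripts are quantified by RT-PCR, HpaI digestion and capillary electrophoresis 24 h after dosing. DMSO baseline, bidirectional fit.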
# [11] = ATG_RORE_CIS: Attagene CIS-FACTORIAL HepG2 Assay for human RAR-related Orphan Receptor Element (RORE) (AID 2282959); conditions: HepG2 Attagene cis-factorial RORE reporter, mRNA; actives raise or lower the signal
# Procedure, shortened: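 RORE reporter transcripts reflecting endogenous factor activity were read after 24 h compound exposure of transfected HepG2 cells, using reverse transcription, PCR, fluorescent labelling and capillary electrophoresis sizing. Gain or loss fitted against DMSO.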
# [12] = ATG_Sox_CIS: Attagene CIS-FACTORIAL HepG2 Assay for human SRY-box transcription factor (SOX) (AID 2282960); conditions: HepG2 Attagene cis-factorial SOX reporter, mRNA; actives raise or lower the signal
# Procedure, shortened: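 Reporter transcripts, measured by RT-PCR and capillary electrophoresis of labelled fragments, report endogenous SOX transcription factor activity. Transiently transfected human HepG2 cells receive chemical for 24 h; changes in either direction are fitted relative to DMSO.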
# [13] = target: Transcription factor Sp1 (Homo sapiens) (UniProt P08047); experiment: ATG_Sp1_CIS: Attagene CIS-FACTORIAL HepG2 Assay for human Specificity Protein 1 (Sp1) (AID 2282961); conditions: HepG2 Sp1 cis-reporter transcription, actives raise or lower the signal
# Procedure, shortened: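 Read-out is reporter transcript level, measured by RT-PCR and fluorescent capillary electrophoresis after 24 h chemical treatment. System: transiently transfected HepG2 cells reporting endogenous transcription factor activity; gain or loss fitted against DMSO baseline.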
# [14] = ATG_SREBP_CIS: Attagene CIS-FACTORIAL HepG2 Assay for human Sterol Regulatory Element Binding (SREBP) (AID 2282962); conditions: HepG2 Attagene cis-factorial SREBP reporter, mRNA; actives raise or lower the signal
# Procedure, shortened: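 HepG2 cells transiently transfected with multiplexed cis-promoter reporter units sensing endogenous transcription factors; reporter mRNA measured 24 h after dosing by RT-PCR, 6-FAM labeling, HpaI digestion and capillary electrophoresis. Bidirectional fit versus DMSO.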
# [15] = target: Signal transducer and activator of transcription 3 (Homo sapiens) (UniProt P40763); experiment: ATG_STAT3_CIS: Attagene CIS-FACTORIAL HepG2 Assay for human Signal Transducer and Activator of Transcription 3 (STAT3) (AID 2282963); conditions: HepG2, Attagene cis-factorial STAT3 reporter transcription; actives raise or lower the signal
# Procedure, shortened: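 Endogenous STAT3-responsive cis-element activity was read in transiently transfected HepG2 cells after 24 h treatment. Reporter transcripts were quantified via RT-PCR and capillary electrophoresis, with DMSO as negative control and bidirectional curve fitting.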
# [16] = ATG_TA_CIS: Attagene CIS-FACTORIAL HepG2 Assay for human TA Basal Promoter (AID 2282964); conditions: HepG2 Attagene CIS-factorial TA basal promoter reporter; actives raise or lower the signal
# Procedure, shortened: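 Cis-factorial format in HepG2: reporters report endogenous factors, not chimeric Gal4 fusions. After 24 h treatment, reporter transcripts were measured by RT-PCR-capillary electrophoresis fluorescence, analysed bidirectionally versus DMSO.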
# [17] = ATG_TCF_b_cat_CIS: Attagene CIS-FACTORIAL HepG2 Assay for human T-Cell-Factor with beta-catenin (TCF/b-cat) (AID 2282965); conditions: HepG2 TCF/beta-catenin cis-reporter transcription, actives raise or lower the signal
# Procedure, shortened: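 Measured: reporter mRNA in HepG2 transiently transfected with cis-promoter reporter units, 24 h after chemical addition. Fitting was bidirectional, DMSO as negative control.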
# [18] = ATG_TAL_CIS: Attagene CIS-FACTORIAL HepG2 Assay for human TAL Basal Promoter (AID 2282966); conditions: HepG2 Attagene cis-factorial TAL promoter reporter; actives raise or lower the signal;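 also: background control endpoint measuring basal TAL promoter reporter mRNA not a specific factor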
# Procedure, shortened: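 In this cell-based multiplex, HepG2 liver cells bearing cis-promoter reporter constructs are dosed for 24 hours. Total RNA is reverse-transcribed and amplified, labelled fragments are sized by capillary electrophoresis, and signal changes are fitted bidirectionally versus DMSO.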
# [19] = ATG_TGFb_CIS: Attagene CIS-FACTORIAL HepG2 Assay for human Transforming Growth Factor (TGF) (AID 2282967); conditions: HepG2 Attagene CIS TGFb reporter, mRNA transcription; actives raise or lower the signal
# Procedure, shortened: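 Multiplexed cis-reporter HepG2 system, 24 h treatment; mRNA induction read by fluorescence after RT-PCR and CE; DMSO negative control, bidirectional curve fitting.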
# [20] = target: Hepatocyte nuclear factor 6 (Homo sapiens) (UniProt Q9UBC0); experiment: ATG_HNF6_CIS: Attagene CIS-FACTORIAL HepG2 Assay for human Hepatocyte Nuclear Factor 6 (HNF6) (AID 2282952); conditions: HepG2 Attagene cis-factorial HNF6 reporter transcription; actives raise or lower the signal
# Procedure, shortened: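 Transiently transfected HepG2 cells expressing cis-regulated reporter transcription units were exposed to chemical for 24 h in a 24-well format. Reporter transcript abundance was determined by fluorescence capillary electrophoresis.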
# Chain of Hypoxia-inducible factor 1-alpha (Homo sapiens) (Q16665 whole entry, looked up): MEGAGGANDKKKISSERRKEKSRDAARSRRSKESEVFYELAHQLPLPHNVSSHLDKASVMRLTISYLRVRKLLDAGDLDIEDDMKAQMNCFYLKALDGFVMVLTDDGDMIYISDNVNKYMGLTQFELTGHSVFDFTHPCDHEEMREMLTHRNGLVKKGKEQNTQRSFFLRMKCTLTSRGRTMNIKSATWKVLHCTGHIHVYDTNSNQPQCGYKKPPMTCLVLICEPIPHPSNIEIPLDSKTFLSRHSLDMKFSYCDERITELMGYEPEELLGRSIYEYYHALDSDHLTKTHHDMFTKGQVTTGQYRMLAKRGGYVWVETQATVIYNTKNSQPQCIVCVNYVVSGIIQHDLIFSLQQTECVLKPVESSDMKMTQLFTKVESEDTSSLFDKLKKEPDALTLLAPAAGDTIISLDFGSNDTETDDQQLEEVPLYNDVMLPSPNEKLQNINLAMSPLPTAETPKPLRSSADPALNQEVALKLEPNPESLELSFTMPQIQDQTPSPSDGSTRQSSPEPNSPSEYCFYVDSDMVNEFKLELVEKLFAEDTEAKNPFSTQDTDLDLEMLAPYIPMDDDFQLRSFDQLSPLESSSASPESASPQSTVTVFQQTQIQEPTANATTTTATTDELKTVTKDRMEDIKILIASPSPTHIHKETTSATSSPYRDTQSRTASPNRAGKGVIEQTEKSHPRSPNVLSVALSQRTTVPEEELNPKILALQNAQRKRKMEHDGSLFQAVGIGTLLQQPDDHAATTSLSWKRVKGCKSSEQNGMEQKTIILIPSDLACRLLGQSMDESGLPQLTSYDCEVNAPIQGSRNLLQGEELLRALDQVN
# Chain of Hepatocyte nuclear factor 6 (Homo sapiens) (Q9UBC0 whole entry, looked up): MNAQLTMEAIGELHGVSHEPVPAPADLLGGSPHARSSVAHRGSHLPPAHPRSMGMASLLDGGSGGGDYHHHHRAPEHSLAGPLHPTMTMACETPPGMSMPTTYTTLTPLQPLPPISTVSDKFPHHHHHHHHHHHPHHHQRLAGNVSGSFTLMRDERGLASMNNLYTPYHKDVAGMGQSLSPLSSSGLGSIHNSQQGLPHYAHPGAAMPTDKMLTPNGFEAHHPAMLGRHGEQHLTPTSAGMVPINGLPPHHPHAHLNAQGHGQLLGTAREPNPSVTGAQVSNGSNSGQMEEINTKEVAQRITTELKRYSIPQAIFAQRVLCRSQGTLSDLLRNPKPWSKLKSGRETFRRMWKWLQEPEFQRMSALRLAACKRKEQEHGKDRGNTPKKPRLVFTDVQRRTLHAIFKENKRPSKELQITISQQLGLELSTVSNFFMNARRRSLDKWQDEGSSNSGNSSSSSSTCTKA
# Chain of Transcription factor Sp1 (Homo sapiens) (P08047 whole entry, looked up): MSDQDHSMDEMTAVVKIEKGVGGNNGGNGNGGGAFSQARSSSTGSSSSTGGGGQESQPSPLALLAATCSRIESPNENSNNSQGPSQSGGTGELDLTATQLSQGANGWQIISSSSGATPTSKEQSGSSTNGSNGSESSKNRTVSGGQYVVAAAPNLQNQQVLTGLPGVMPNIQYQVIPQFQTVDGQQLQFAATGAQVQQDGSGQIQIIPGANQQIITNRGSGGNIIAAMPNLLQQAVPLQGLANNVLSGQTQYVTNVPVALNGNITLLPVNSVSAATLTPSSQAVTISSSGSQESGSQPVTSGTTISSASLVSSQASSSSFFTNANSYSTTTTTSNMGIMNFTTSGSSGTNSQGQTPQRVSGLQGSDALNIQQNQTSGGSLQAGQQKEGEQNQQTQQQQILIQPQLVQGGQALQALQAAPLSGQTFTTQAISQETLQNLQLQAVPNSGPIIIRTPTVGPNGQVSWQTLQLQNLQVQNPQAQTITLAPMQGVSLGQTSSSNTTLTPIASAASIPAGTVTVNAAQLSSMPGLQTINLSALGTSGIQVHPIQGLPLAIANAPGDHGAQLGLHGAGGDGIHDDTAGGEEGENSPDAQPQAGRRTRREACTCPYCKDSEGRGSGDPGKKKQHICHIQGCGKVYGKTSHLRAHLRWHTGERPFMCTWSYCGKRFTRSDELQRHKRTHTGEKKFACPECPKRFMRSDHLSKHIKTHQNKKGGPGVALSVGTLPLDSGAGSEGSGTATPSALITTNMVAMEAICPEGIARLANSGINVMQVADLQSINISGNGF
# Chain of Paired box protein Pax-6 (Homo sapiens) (P26367 whole entry, looked up): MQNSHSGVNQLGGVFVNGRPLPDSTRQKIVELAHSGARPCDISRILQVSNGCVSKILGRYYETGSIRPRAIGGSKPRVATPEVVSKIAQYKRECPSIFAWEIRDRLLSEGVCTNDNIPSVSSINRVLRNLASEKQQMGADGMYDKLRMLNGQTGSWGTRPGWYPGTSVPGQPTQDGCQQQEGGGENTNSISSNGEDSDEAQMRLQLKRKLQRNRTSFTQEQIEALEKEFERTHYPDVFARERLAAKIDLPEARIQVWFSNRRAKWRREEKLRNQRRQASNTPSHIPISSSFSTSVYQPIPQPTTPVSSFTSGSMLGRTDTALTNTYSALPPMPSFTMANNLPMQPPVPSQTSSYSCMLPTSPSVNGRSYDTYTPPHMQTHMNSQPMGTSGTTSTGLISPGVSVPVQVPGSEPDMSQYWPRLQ
# Chain of Signal transducer and activator of transcription 3 (Homo sapiens) (P40763 whole entry, looked up): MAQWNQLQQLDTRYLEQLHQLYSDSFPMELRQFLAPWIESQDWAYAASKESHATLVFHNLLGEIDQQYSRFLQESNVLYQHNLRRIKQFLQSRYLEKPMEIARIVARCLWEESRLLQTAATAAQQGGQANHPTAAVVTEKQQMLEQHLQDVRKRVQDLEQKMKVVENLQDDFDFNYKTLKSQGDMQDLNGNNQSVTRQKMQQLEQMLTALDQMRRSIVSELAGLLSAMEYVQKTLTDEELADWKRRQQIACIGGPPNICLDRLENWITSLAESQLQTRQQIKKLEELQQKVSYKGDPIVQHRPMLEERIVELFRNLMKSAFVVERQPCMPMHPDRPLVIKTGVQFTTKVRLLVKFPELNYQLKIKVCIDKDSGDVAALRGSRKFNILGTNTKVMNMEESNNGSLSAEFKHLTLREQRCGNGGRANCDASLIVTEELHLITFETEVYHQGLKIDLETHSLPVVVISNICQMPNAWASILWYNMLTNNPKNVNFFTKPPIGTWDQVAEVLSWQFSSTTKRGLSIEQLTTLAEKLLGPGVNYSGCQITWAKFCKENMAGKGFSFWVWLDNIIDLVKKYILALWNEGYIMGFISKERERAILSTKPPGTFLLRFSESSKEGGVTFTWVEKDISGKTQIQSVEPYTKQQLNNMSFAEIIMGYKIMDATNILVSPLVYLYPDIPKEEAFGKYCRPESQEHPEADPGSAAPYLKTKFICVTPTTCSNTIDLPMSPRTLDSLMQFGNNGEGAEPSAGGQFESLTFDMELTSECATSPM
# Chain of Heat shock factor protein 1 (Homo sapiens) (Q00613 whole entry, looked up): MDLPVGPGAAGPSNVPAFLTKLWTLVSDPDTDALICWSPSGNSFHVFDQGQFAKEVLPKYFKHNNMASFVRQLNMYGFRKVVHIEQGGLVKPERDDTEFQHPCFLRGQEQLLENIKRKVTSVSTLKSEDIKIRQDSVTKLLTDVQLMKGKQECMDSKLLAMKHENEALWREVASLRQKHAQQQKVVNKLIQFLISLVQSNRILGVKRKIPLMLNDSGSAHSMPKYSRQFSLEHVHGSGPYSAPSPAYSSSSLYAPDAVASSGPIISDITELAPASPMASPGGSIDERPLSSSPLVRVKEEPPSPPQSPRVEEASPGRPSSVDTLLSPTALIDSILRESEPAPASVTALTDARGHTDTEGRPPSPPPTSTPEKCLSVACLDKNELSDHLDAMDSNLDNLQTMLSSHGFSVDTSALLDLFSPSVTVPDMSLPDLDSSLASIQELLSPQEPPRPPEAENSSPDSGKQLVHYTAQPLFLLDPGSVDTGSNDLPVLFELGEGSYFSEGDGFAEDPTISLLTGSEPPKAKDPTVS
smiles,measurement,setting,value
CCCCCCCCCCCC[N+](C)(C)CCCCCCCCCCCC,AC50,[1],100 µM (active)
same,outcome,[2],inactive
same,outcome,[3],inactive
same,outcome,[4],inactive
same,outcome,[5],inactive
same,AC50,[6],4.84 µM (active)
same,AC50,[7],25.3 µM (active)
same,outcome,[8],inactive
same,outcome,[9],inactive
same,outcome,[10],inactive
same,AC50,[11],26.1 µM (active)
same,outcome,[12],inactive
same,outcome,[13],inactive
same,outcome,[14],inactive
same,outcome,[15],inactive
same,AC50,[16],26.3 µM (active)
same,AC50,[17],25.4 µM (active)
same,outcome,[18],inactive
same,outcome,[19],inactive
O=C(OC(=O)C(F)(F)C(F)(F)F)C(F)(F)C(F)(F)F,outcome,[1],inactive
same,outcome,[2],inactive
same,outcome,[3],inactive
same,outcome,[4],inactive
same,outcome,[20],inactive
same,outcome,[5],inactive
same,outcome,[6],inactive
same,outcome,[8],inactive
same,outcome,[9],inactive
same,outcome,[10],inactive
same,outcome,[11],inactive
same,outcome,[14],inactive
same,outcome,[15],inactive
same,outcome,[16],inactive
same,outcome,[17],inactive
same,outcome,[18],inactive
same,outcome,[19],inactive
FC(F)=C(F)C(F)(F)C(F)(F)C(F)(F)C(F)F,outcome,[1],inactive
same,outcome,[2],inactive
same,outcome,[3],inactive
same,outcome,[4],inactive
same,outcome,[5],inactive
same,outcome,[6],inactive
same,outcome,[8],inactive
same,outcome,[9],inactive
same,outcome,[10],inactive
same,outcome,[11],inactive
same,outcome,[12],inactive
same,outcome,[13],inactive
same,outcome,[14],inactive
same,outcome,[15],inactive
same,outcome,[16],inactive
same,outcome,[17],inactive
same,outcome,[18],inactive
same,outcome,[19],inactive
C[C@]12CC[C@@H]3c4ccc(O)cc4CC[C@H]3[C@@H]1C[C@@H](O)[C@@H]2O,outcome,[1],inactive
same,outcome,[2],inactive
same,outcome,[3],inactive
same,outcome,[4],inactive
same,outcome,[20],inactive
same,outcome,[5],inactive
same,outcome,[6],inactive
same,outcome,[8],inactive
same,outcome,[9],inactive
same,outcome,[11],inactive
same,outcome,[13],inactive
same,outcome,[14],inactive
same,outcome,[15],inactive
same,outcome,[16],inactive
same,outcome,[17],inactive
same,outcome,[18],inactive
same,outcome,[19],inactive
